Screening results deposited in PubChem by National Center for Advancing Translational Sciences (NCATS).
D1 ag – human D1 receptor agonism. P21728. HEK293 T-REx D1 cells, calcium flux, agonist mode. activation, % at 2 µM. hit rate 1% among 360,000. AID 504660; in the data active = activation above about 30%; also: 0% is about no effect
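Agonism was scored from calcium flux recorded over 180 s (1 read/s) after pintool compound addition, following a 10-cycle baseline. Cells were inducible force-coupled HEK293 TREx D1, plated overnight at 30 C and loaded with no-wash calcium dye.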
DRD3 agonist – D3 dopamine receptor (human) agonism; hit rate 0.58% among 410,000; AID 652048; max activation, %; D3R DiscoveRx beta-arrestin cells, luminescence, 90 min; in the data active = max activation above about 30%; also: 0% is about no effect
Target sequence (P35462 whole entry, looked up): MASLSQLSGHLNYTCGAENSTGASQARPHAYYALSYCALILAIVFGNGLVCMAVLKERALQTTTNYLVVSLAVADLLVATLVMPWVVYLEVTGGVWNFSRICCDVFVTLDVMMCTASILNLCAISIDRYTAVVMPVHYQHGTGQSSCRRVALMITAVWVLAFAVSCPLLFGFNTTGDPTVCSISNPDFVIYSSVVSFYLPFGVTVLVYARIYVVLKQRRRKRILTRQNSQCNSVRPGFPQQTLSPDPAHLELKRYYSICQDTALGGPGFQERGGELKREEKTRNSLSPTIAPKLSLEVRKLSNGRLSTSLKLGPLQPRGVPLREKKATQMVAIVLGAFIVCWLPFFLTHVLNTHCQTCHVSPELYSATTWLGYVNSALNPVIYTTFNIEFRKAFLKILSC
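Agonist mode: compounds and dopamine controls were applied to plated cells for 90 min at 37 degrees C after an overnight attachment at 1500 cells/well. Luminescent read-out followed 30 - 60 minutes at room temperature with DiscoveRx detection reagent.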
D1 PAM – human D1 dopamine receptor positive modulation; HEK293 TREx D1 cells, calcium flux, dopamine EC20 potentiation; potentiation, % at 10 µM; hit rate 0.036% among 360,000; in the data active = potentiation above about 30%; also: 0% is about no effect
DRD3 antagonist – blocks the human D3 dopamine receptor | hit rate 2.5% among 360,000 | max response, negative = inhibition, % | AID 652054 | D3R cells, DiscoveRx beta-arrestin luminescence, antagonist mode; hits give low values; in the data active = max response below about -50%; inconclusive = no clear call, values can overlap the other calls; also: % is scaled to controls: 0 for no effect and ±100 for the full control effect
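Cells expressing the human receptor were seeded at 1500 cells/well, incubated overnight at 37 degrees C in 5% CO2, then exposed to library compounds with dopamine controls for 90 minutes at 37 degrees C before luminescent detection.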
D1 antag – human D1 dopamine receptor antagonism; P21728; HEK293 TREx D1 cells, calcium flux, dopamine EC80; hits give low values; activity change, negative = inhibition, % at 10 µM; hit rate 3.2% among 360,000; AID 504652; in the data active = activity change below about -30%; also: % is scaled to controls: 0 for no effect and ±100 for the full control effect
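Antagonism measured as reduced calcium response to an EC80 dopamine addition following 180 s compound pre-read; cells were inducible HEK293 Trex D1 plated overnight at 30 C, read kinetically at 1 cycle/sec.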
* hit, by the source's call; ? = inconclusive; . = no result shown; ! = a repeat was not active. Sampled rows, rich in hits. Any-hit rate of the full collection: about 6%.

SMILES	D1 ag	DRD3 agonist	D1 PAM	DRD3 antagonist	D1 antag
Cc1cccc(C)c1-n1cccc1/C=C1/C(=N)N2C(=NC1=O)SN=C2S(C)(=O)=O	3.6	0.3	-14.8	4.3	-66.2*
Cc1ccc(C(c2sc3nc(-c4ccco4)nn3c2O)N2CCOCC2)cc1 (centres undefined)	2.9	2.0	-0.2	.	.
O=C(CN1CCN(C(=O)C2CCC2)CC1)Nc1ccc(F)cc1	2.8	-0.6	4.3	-6.2	-7.3
O=C(NC(=S)Nc1ccc(CN2CCOCC2)cc1)c1ccc([N+](=O)[O-])cc1Cl	7.5	-16.4	-3.0	-78.4*	2.5
CCc1ccc(NC(=S)NC2CCN(Cc3ccccc3)CC2)cc1	34.1*	-6.8	-12.9	-29.2	-81.4*
CCCCCCCCCn1c2c(c(=N)c3c1CCC3)CCCC2	84.6*	-2.6	1.7	-23.6	8.1
C=CCOc1cccc(C2/C(=C(\O)c3ccc(F)cc3)C(=O)C(=O)N2CCN(C)C)c1 (centres undefined)	-0.5	-2.6	-5.2	-11.7	-52.7*
CCOc1ccc(NC(=O)CN2C(=O)NC(C)(c3ccc(OC(F)F)cc3)C2=O)cc1 (centres undefined)	38.0*	2.7	-14.8	12.0	-42.9*
CCN1CCN(c2ccc(S(=O)(=O)N3CCCCC3)cc2NC(=O)Cc2ccc(OC)cc2)CC1	44.4*	-4.5	-4.0	2.1	-31.1*
Cc1cc2oc(=O)cc(CN3CCCCC3)c2cc1C(C)C	6.2	0.4	-4.5	-78.0*	-21.8
O=S(=O)(c1ccc(Cl)cc1)c1nc(-c2ccccc2F)oc1NCCCN1CCOCC1	3.6	-31.1	11.2	-60.3*	10.7
Cn1c(CN2CCCCC2)c(C#N)c2ccccc21	5.8	-64.5	-5.1	-78.3*	7.0
CCN(CC)CCN(Cc1cc2cc3c(cc2[nH]c1=O)OCCO3)C(=S)NC	-1.9	-4.9	-8.0	-17.1	-31.4*
CC(=O)O[C@@H]1CC2CCC1(C)C2(C)C (some centres undefined)	.	8.2	.	.	.
COC(=O)C1=C(C)N(Cc2ccccc2)C(=S)N[C@H]1c1ccccc1	3.0	-15.1	-6.4	-22.3	2.8
Cc1occc1C(=O)Nc1nnc(C(F)(F)F)s1	9.0	12.2	1.4	-29.8	-30.1*
Cc1ccc(C)c(N2CCN(S(=O)(=O)c3c(C(=O)N4CCC(C)CC4)c(C)n(C)c3C)CC2)c1	3.7	-6.7	0.3	.	-3.5
CCOc1ccc2nc(SCC3CC3(Cl)Cl)[nH]c2c1 (centres undefined)	4.1	5.6	-6.9	18.2	-24.1
Cc1c(C(=O)N(C)C)sc2c1c(=O)n(-c1ccc(F)cc1)c(=O)n2Cc1ccccc1C#N	4.3	6.9	-2.5	.	-3.4
O=C(CCNC(=O)Cn1ccc2ccccc2c1=O)NCCCN1CCN(c2ccccc2F)CC1	2.3	14.0	-15.8	-67.6*	-67.9*
OC(CNCCc1ccccc1)COc1ccc(OCC(O)CNCCc2ccccc2)cc1 (centres undefined)	33.6*	-19.6	-0.7	-51.6*	-2.7
CCC1=C2CC[C@H]3C(=O)N(C)C(=O)[C@H]3[C@H]2[C@@]2(Cc3ccccc3)C(=NCCOC)OC(=O)N2C1=O	8.7	38.1*	3.9	3.7	0.7
O=C(CN(C(=O)c1cccc([N+](=O)[O-])c1)C1CCCCC1)Nc1ccc(Cl)c([N+](=O)[O-])c1	0.3	-12.3	-2.7	-79.1*	-3.4
O=C(NCCCN1CCOCC1)c1cccc(S(=O)(=O)N2CCc3ccccc3C2)c1	-2.4	-16.7	1.6	-56.7*	0.7
O=C(CSc1ccccc1)N1CCN(S(=O)(=O)c2ccccc2)CC1	0.9	3.8	1.9	9.5	11.1
SMILES	D1 ag	DRD3 agonist	D1 PAM	DRD3 antagonist	D1 antag
Cc1cc(C(C)(C)C)cc(C)c1CC1=NCCN1	-0.1	0.0	-2.9	-79.3*	-10.7
CCCCN(CC)CCNC(=O)c1cc2c(-c3ccc(Cl)cc3)nn(C)c2s1	66.1*!	-12.5	-1.2	-61.6*	6.1
COCCn1c(C)cc(C(=O)CSc2nnc(C)s2)c1C	1.9	-4.8	-0.3	-1.2	-2.8
COc1ccccc1S(=O)(=O)Cc1ccc(C(=O)NCC2CCCO2)o1 (centres undefined)	0.6	-1.0	2.1	14.2	-35.8*
Cc1cc(C)cc(NC(=O)c2ccc3c(c2)nnn3C2CCCC2)c1	6.7	-22.5	-1.2	.	-4.0
O=c1c2oc3ccccc3c2n(Cc2ccc(Cl)cc2)c(=O)n1Cc1ccco1	5.0	-7.2	-0.7	.	-6.6
Cc1c(Cl)cccc1NC(=O)C(=O)NCCc1csc(-c2ccc(C(F)(F)F)cc2)n1	3.7	2.8	5.2	.	11.7
N#Cc1nc(Cc2cccc3ccccc23)oc1NCCCn1ccnc1	9.0	-5.2	-5.9	?	7.4
Cc1ccc(N2CCN(S(=O)(=O)c3cccc4ccccc34)CC2)cc1Cl	0.9	-13.2	3.7	.	-4.8
COc1ccc(Cc2nc3ccccc3n2Cc2ccccc2C)cc1	22.9	-3.5	-2.5	.	-15.4
CC(C)(C)OC(=O)CNC(=O)c1[nH]cnc1C(=O)NCC(=O)OCc1ccccc1	-0.6	70.6*	-6.5	67.5	10.5
Cc1csc(NC(=O)c2ccoc2C)n1	-2.7	3.1	0.4	16.1	25.0
CC(C)CC(=O)Nc1nnc(SCC(=O)NC2CCCC2)s1	.	2.8	.	38.6	.
C=CCn1c(SCc2ccc(F)cc2)nnc1-c1sc2nc(C)cc(C)c2c1N	-0.3	-3.4	-1.6	0.0	-38.1*
COC(=O)c1sccc1NC(=O)Nc1cccc(OC)c1	0.8	6.1	1.2	-0.4	-0.7
C#CCOCCOCCOCCNc1nc(N2CCN(C(=O)CCCCCCCCCCNC(=O)[C@H](CCCN=C(N)N)n3cc(C[C@@H](C)CC)nn3)CC2)nc(N2CCN(C(=O)CCCCCCCCCCNC(=O)[C@@H]([C@H](C)CC)n3cc(CCCCCN)nn3)CC2)n1	6.3	.	35.2*	.	15.1
CN1CCN(/N=C/c2ccc(-c3ccccc3)cc2)CC1	72.1*	-14.0	-5.6	-20.7	-76.2*
O=C(O)c1cc(O)c2c(c1)[C@H]([C@H]1c3cc(C(=O)O)cc(O)c3C(=O)c3c(O[C@@H]4O[C@H](CO)[C@@H](O)[C@H](O)[C@H]4O)cccc31)c1cccc(O[C@@H]3O[C@H](CO)[C@@H](O)[C@H](O)[C@H]3O)c1C2=O	.	-8.1	.	.	.
COc1ccccc1C(=O)N/N=C/C(C)=C/c1ccccc1	7.3	-8.9	-2.4	8.6	-63.6*
O=C(CSc1nnc(Nc2ccccc2F)s1)NCc1ccco1	-0.8	-13.9	0.0	-58.9*	-1.2
CCCOc1ccc(C(=O)CCN2CCCCC2)cc1	4.6	-25.1	-6.7	?	7.0
C=C1CCN(c2ccc(C(=O)NCc3ccccc3)cc2[N+](=O)[O-])CC1	-1.4	-11.3	-5.7	-29.6	-8.7
CCN1CCN(c2cc(C)c3cc(NC(=O)/C=C/c4cccc(Cl)c4)ccc3n2)CC1	10.1	-13.2	-1.2	.	-35.7*
O=C(Nc1cccc2cccnc12)c1csc([C@@H]2O[C@H](CO)[C@H](O)[C@H](O)[C@H]2O)n1	.	-21.2	.	-116.9*	.
COc1cccc(-n2cc(C(=O)Nc3cc(OC)c(OC)c(OC)c3)c3ccccc3c2=O)c1	13.9	-14.5	-4.6	.	-26.3
COc1ccc(C(C)NCCC(c2ccc(OC(C)C)cc2)c2ccccc2OC)cc1 (centres undefined)	38.4*	-14.3	9.4	5.5	18.6
Cc1cc2c(c(=O)n1Cc1cccnc1)C(c1cccs1)C(C#N)=C(N)O2 (centres undefined)	3.7	-7.1	4.0	-51.0*	-13.5
COc1ccc(NC(=O)c2c(-c3ccc(C)cc3)nnc3ccccc23)cc1OC	0.7	-3.2	0.0	.	11.1
